For 29 molecules, binding signal results are on record in paper PMC9911399, “Two distinct binding modes provide the RNA-binding protein RbFox with extraordinary sequence specificity”.

The chains are these.
B1: GUAUAGC (DNA:RNA)
RNA: GGGAGACCGGAAUUCAGAUUGUCCGUAUAGCUUAAAUCCCGUCGUAGCCACCA
DNA 1: CAATCTGAATTCCGGTCTCCC
DNA 2: TGGTGGCTACGACGGGATT
B2: UUCCGGG (DNA:RNA)
RNA: B1 RNA with G25U, A27C, U28C, A29G, C31G
DNA 1: CAATCTGAATTCCGGTCTCCC
DNA 2: TGGTGGCTACGACGGGATT
B3: GGGUUCU (DNA:RNA)
RNA: B1 RNA with U26G, A27G, A29U, G30C, C31U
DNA 1: CAATCTGAATTCCGGTCTCCC
DNA 2: TGGTGGCTACGACGGGATT
B4: GGGUUCG (DNA:RNA)
RNA: B1 RNA with U26G, A27G, A29U, G30C, C31G
DNA 1: CAATCTGAATTCCGGTCTCCC
DNA 2: TGGTGGCTACGACGGGATT
B5: GGGUUUC (DNA:RNA)
RNA: B1 RNA with U26G, A27G, A29U, G30U
DNA 1: CAATCTGAATTCCGGTCTCCC
DNA 2: TGGTGGCTACGACGGGATT
B6: GGGGUUC (DNA:RNA)
RNA: B1 RNA with U26G, A27G, U28G, A29U, G30U
DNA 1: CAATCTGAATTCCGGTCTCCC
DNA 2: TGGTGGCTACGACGGGATT
B7: GCGGGGG (DNA:RNA)
RNA: B1 RNA with U26C, A27G, U28G, A29G, C31G
DNA 1: CAATCTGAATTCCGGTCTCCC
DNA 2: TGGTGGCTACGACGGGATT
B8: GGGUUCC (DNA:RNA)
RNA: B1 RNA with U26G, A27G, A29U, G30C
DNA 1: CAATCTGAATTCCGGTCTCCC
DNA 2: TGGTGGCTACGACGGGATT
B9: GUGCGGG (DNA:RNA)
RNA: B1 RNA with A27G, U28C, A29G, C31G
DNA 1: CAATCTGAATTCCGGTCTCCC
DNA 2: TGGTGGCTACGACGGGATT
B10: CGGGUUC (DNA:RNA)
RNA: B1 RNA with G25C, U26G, A27G, U28G, A29U, G30U
DNA 1: CAATCTGAATTCCGGTCTCCC
DNA 2: TGGTGGCTACGACGGGATT
B11: UCGUGUC (DNA:RNA)
RNA: B1 RNA with G25U, U26C, A27G, A29G, G30U
DNA 1: CAATCTGAATTCCGGTCTCCC
DNA 2: TGGTGGCTACGACGGGATT
B12: AGCGUAU (DNA:RNA)
RNA: GGGAGACCGGAAUUCAGAUUGUCCAGCGUAUUUAAAUCCCGUCGUAGCCACCA
DNA 1: CAATCTGAATTCCGGTCTCCC
DNA 2: TGGTGGCTACGACGGGATT
B13: CCUGAUG (DNA:RNA)
RNA: B12 RNA with A25C, G26C, C27U, U29A, A30U, U31G
DNA 1: CAATCTGAATTCCGGTCTCCC
DNA 2: TGGTGGCTACGACGGGATT
B14: GCGUCGC (DNA:RNA)
RNA: B1 RNA with U26C, A27G, A29C
DNA 1: CAATCTGAATTCCGGTCTCCC
DNA 2: TGGTGGCTACGACGGGATT
B15: GUGAUAC (DNA:RNA)
RNA: B1 RNA with A27G, U28A, A29U, G30A
DNA 1: CAATCTGAATTCCGGTCTCCC
DNA 2: TGGTGGCTACGACGGGATT
B16: CCGUGAG (DNA:RNA)
RNA: B12 RNA with A25C, G26C, C27G, G28U, U29G, U31G
DNA 1: CAATCTGAATTCCGGTCTCCC
DNA 2: TGGTGGCTACGACGGGATT
B17: GAACUGU (DNA:RNA)
RNA: B1 RNA with U26A, U28C, A29U, C31U
DNA 1: CAATCTGAATTCCGGTCTCCC
DNA 2: TGGTGGCTACGACGGGATT
B18: CCGGAUG (DNA:RNA)
RNA: B12 RNA with A25C, G26C, C27G, U29A, A30U, U31G
DNA 1: CAATCTGAATTCCGGTCTCCC
DNA 2: TGGTGGCTACGACGGGATT
B19: GUGGAUG (DNA:RNA)
RNA: B1 RNA with A27G, U28G, G30U, C31G
DNA 1: CAATCTGAATTCCGGTCTCCC
DNA 2: TGGTGGCTACGACGGGATT
B20: GGGGAUG (DNA:RNA)
RNA: B12 RNA with A25G, C27G, U29A, A30U, U31G
DNA 1: CAATCTGAATTCCGGTCTCCC
DNA 2: TGGTGGCTACGACGGGATT
B21: UUGGAUG (DNA:RNA)
RNA: B1 RNA with G25U, A27G, U28G, G30U, C31G
DNA 1: CAATCTGAATTCCGGTCTCCC
DNA 2: TGGTGGCTACGACGGGATT
B22: GGAUUGU (DNA:RNA)
RNA: B1 RNA with U26G, A29U, C31U
DNA 1: CAATCTGAATTCCGGTCTCCC
DNA 2: TGGTGGCTACGACGGGATT
B23: GGAGAUG (DNA:RNA)
RNA: B1 RNA with U26G, U28G, G30U, C31G
DNA 1: CAATCTGAATTCCGGTCTCCC
DNA 2: TGGTGGCTACGACGGGATT
B24: GGGAUGU (DNA:RNA)
RNA: B12 RNA with A25G, C27G, G28A, A30G
DNA 1: CAATCTGAATTCCGGTCTCCC
DNA 2: TGGTGGCTACGACGGGATT
B25: GUGGAGA (DNA:RNA)
RNA: B1 RNA with A27G, U28G, C31A
DNA 1: CAATCTGAATTCCGGTCTCCC
DNA 2: TGGTGGCTACGACGGGATT
B26: CGGGAUG (DNA:RNA)
RNA: B12 RNA with A25C, C27G, U29A, A30U, U31G
DNA 1: CAATCTGAATTCCGGTCTCCC
DNA 2: TGGTGGCTACGACGGGATT
B27: GGAUGUG (DNA:RNA)
RNA: B1 RNA with U26G, A29G, G30U, C31G
DNA 1: CAATCTGAATTCCGGTCTCCC
DNA 2: TGGTGGCTACGACGGGATT
B28: GGAUGUU (DNA:RNA)
RNA: B1 RNA with U26G, A29G, G30U, C31U
DNA 1: CAATCTGAATTCCGGTCTCCC
DNA 2: TGGTGGCTACGACGGGATT
B29: GGAUGUC (DNA:RNA)
RNA: B1 RNA with U26G, A29G, G30U
DNA 1: CAATCTGAATTCCGGTCTCCC
DNA 2: TGGTGGCTACGACGGGATT

Numbering of substitutions follows the chain as printed; changes in the protein carry UniProt numbers. Whole data set: some 16,000 sequences, median “ka relative to ugcaugu” near 0.0091, cut for the highest 2% near 0.032. The full list was thinned out, with the highest values kept by preference.

In this assay the target is T1, RBFOX1 RRM (Homo sapiens, UniProt Q9NWB1 109-208).
T1 sequence: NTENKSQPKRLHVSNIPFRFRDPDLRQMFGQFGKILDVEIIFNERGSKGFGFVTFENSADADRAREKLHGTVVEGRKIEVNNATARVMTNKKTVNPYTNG
Kind of assay: EMSA; HiTS-Eq, 1 nM pool, 10 min; buffer printed only for the single-RNA assays: 10 mM Tris pH 7.5, 150 mM NaCl, 3.4 mM EDTA, 0.001% NP-40, 30 C. Conditions: tags: His6 N-terminal (pET28a); label: 5' 32P. An outline of the steps:
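Purified RbFox RRM (wild type or mutant) was equilibrated for 10 min in 50 µL with 1 nM of a 5′-radiolabelled pool of RNA with 7 randomized nucleotides, its flanks annealed to DNA oligonucleotides, across increasing protein concentrations. Free RNA was separated by 8% native PAGE, excised, reverse-transcribed, PCR-barcoded and sequenced on an Illumina HiSeq 2500. Relative association constants came from read-count changes of each variant against the control reaction, normalised to the cognate motif.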
On the technique in general: A gel shift assay detects complexes by their altered migration in electrophoresis.
As for B1, the binding signal was 0.00925 KA relative to UGCAUGU.
B2: the binding signal was 0.00531 KA relative to UGCAUGU.
For B3, the binding signal was 0.0166 KA relative to UGCAUGU.
For the molecule B4, the binding signal is 0.026 KA relative to UGCAUGU.
Take B5: the binding signal is 0.0237 KA relative to UGCAUGU.
Turning to B6, the binding signal is 0.0437 KA relative to UGCAUGU.
As for B7, the binding signal was 0.0269 KA relative to UGCAUGU.
The value for B8 was 0.0348 KA relative to UGCAUGU.
The result for B9 reads 0.0167 KA relative to UGCAUGU.
As to B10, the binding signal was 0.0418 KA relative to UGCAUGU.
The value for B11 was 0.0187 KA relative to UGCAUGU; that for B12 was 0.00639 KA relative to UGCAUGU; that for B13 was 0.0205 KA relative to UGCAUGU.
The value for B14 was 0.0157 KA relative to UGCAUGU.
The result for B15 reads 0.00876 KA relative to UGCAUGU.
As to B16, the binding signal is 0.0105 KA relative to UGCAUGU.
The result for B17 reads 0.0163 KA relative to UGCAUGU; that for B18, 0.00955 KA relative to UGCAUGU.
The value for B19 was 0.0371 KA relative to UGCAUGU; that for B20 was 0.0389 KA relative to UGCAUGU; that for B21 was 0.0302 KA relative to UGCAUGU.
The value for B22 was 0.0266 KA relative to UGCAUGU; that for B23 was 0.0269 KA relative to UGCAUGU; that for B24 was 0.048 KA relative to UGCAUGU.
Consider B25, for which the binding signal was 0.0173 KA relative to UGCAUGU.
The value for B26 was 0.0412 KA relative to UGCAUGU; that for B27 was 0.0207 KA relative to UGCAUGU.
For the molecule B28, the binding signal is 0.0216 KA relative to UGCAUGU.
The result for B29 reads 0.027 KA relative to UGCAUGU.
